Test results published in PMC10726135, “HNF4α isoforms regulate the circadian balance between carbohydrate and lipid metabolism in the liver”.
In all, about 18,000 sequences were measured (“log2 normalized intensity”: median about 0.39, highest 2% from about 6.6 on). Many of the other results were omitted from the sample, so the highest values are more common in it than they were.

molecular target: T1, HNF4alpha2 (COS-7 nuclear extract) (Homo sapiens, UniProt P41235 1-474); assay: protein-binding microarray; COS-7 nuclear extract on double-stranded Agilent 4x180k PBM; binding buffer, salt, pH and temperature not given in the material; high values mean tight binding; details: chain copies: 2; label: 3' end of strand 1 on the slide; dsDNA, one strand shown
T1 sequence: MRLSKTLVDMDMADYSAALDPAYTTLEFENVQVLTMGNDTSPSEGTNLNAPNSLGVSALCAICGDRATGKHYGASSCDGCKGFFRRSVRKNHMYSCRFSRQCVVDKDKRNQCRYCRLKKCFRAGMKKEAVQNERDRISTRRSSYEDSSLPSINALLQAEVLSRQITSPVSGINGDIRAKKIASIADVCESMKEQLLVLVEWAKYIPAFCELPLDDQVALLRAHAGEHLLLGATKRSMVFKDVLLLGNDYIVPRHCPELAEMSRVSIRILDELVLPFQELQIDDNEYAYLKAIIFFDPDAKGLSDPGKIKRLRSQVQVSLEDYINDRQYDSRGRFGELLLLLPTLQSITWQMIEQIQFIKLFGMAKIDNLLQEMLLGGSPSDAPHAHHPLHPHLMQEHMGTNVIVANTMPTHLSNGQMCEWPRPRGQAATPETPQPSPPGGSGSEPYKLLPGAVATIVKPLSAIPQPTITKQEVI
Outline: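 A human HNF4α isoform was expressed in COS-7 cells by transient CaPO4 transfection, and nuclear extracts were prepared. These were applied to a custom Agilent SurePrint G3 4x180k array carrying ~44,000 test sequences in quadruplicate as double-stranded ~60-nt oligonucleotides, and an Agilent G2565CA scanner imaged bound HNF4α at 2-µm resolution. The background-corrected, normalized gProcessedSignal from Agilent software was used as the binding signal.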

Row | Sequence | binding signal [log2 normalized intensity]
1 | TTTTTTCAAGTGTTAGCTGTTTCCAAATATGCCTAGGGAGATTAGAGTATCGGTCGA | 1.42
2 | CCCAGGGACTTTGGCCTTACTTGGCCTGTTGCCTAGGGAGATTAGAGTATCGGTCGA | 2.62
3 | AAGCATTTGGAGATTGCCACCTTGGTGAGAGCCTAGGGAGATTAGAGTATCGGTCGA | 0.715
4 | TGTGTTTCCACAAACACAGATCAGATATGAGCCTAGGGAGATTAGAGTATCGGTCGA | -0.462
5 | TTCGGTGCTGACCTTTGTTCACATTTGTGCGCCTAGGGAGATTAGAGTATCGGTCGA | 5.06
6 | CCCGGCAGATCAGGGTCAGGCTGTGGTACGGCCTAGGGAGATTAGAGTATCGGTCGA | 0.662
7 | AAAATATGGACTTTGGAATTAAGAAAAGCTGCCTAGGGAGATTAGAGTATCGGTCGA | 5.25
8 | CTAGGCTCCAGGGCACTGCCCTTTGGAACCGCCTAGGGAGATTAGAGTATCGGTCGA | 6.71
9 | AGGGATTCCTGAAGATCGCAGACTTTGGACGCCTAGGGAGATTAGAGTATCGGTCGA | 5.66
10 | CAGTTTTTGTTTGCACCTCACAGGAAGAACGCCTAGGGAGATTAGAGTATCGGTCGA | 1.15
11 | CTGCCCTTTGGAACCTGCCCTCTGTCCCATGCCTAGGGAGATTAGAGTATCGGTCGA | 4.15
12 | TCACACACACACACACACACACCCCACACAGCCTAGGGAGATTAGAGTATCGGTCGA | 1.75
13 | AAGCTCTGGAGTCCAAAGGTCAGCAAGCCTGCCTAGGGAGATTAGAGTATCGGTCGA | 7.73
14 | CTCACAGAGTGGAGTCTTCCGTTTGATAGAGCCTAGGGAGATTAGAGTATCGGTCGA | -0.436
15 | TGCCCTTTGTCCAGGGTGAGAGGGACCCTTGCCTAGGGAGATTAGAGTATCGGTCGA | 2.41
16 | CCAGGCTGATTTAGCTATTTGACCTTCGGCGCCTAGGGAGATTAGAGTATCGGTCGA | 4.92
17 | ATGTTGGGCAACTACCTCAAAGTTTTGTTAGCCTAGGGAGATTAGAGTATCGGTCGA | 0.0615
18 | TCATCCGCATCTGAAGATAAGAGAAGTTGCGCCTAGGGAGATTAGAGTATCGGTCGA | -0.83
19 | TAGGTTATCTTTGGAGAATGCCTTTTGTGTGCCTAGGGAGATTAGAGTATCGGTCGA | 2.15
20 | TCACTGTAACCTTTGCCCCCCAAGTTGAAGGCCTAGGGAGATTAGAGTATCGGTCGA | 6.72
21 | TCCTCTCAAAGTCCACCCGGCCAGCAGATGGCCTAGGGAGATTAGAGTATCGGTCGA | 2.46
22 | AGTCCAAAGGTCAGCCGGGGAAGGTGCAGGGCCTAGGGAGATTAGAGTATCGGTCGA | 5

Row | Sequence | binding signal [log2 normalized intensity]
23 | TATGACCAGTGTGTTGTGCTGACCTCCTGTGCCTAGGGAGATTAGAGTATCGGTCGA | 3.19
24 | GGTGAAATAGCTGAACTATTTAAGGCCTTTGCCTAGGGAGATTAGAGTATCGGTCGA | 0.822
25 | TGGACATTGGCCCTTTGACCTTTAATCAAGGCCTAGGGAGATTAGAGTATCGGTCGA | 6.47
26 | TGGACAACTGTACTTTGGACTGGGGACCTGGCCTAGGGAGATTAGAGTATCGGTCGA | 5.1
27 | AAGATGGGCATTAGGTGGACAGGGGTGTGTGCCTAGGGAGATTAGAGTATCGGTCGA | 1.78
28 | CTGGCAAAGCCATGAAGCAATTCTGAGCCCGCCTAGGGAGATTAGAGTATCGGTCGA | -0.972
29 | CGTCCGTCACCCCTTTCTTTGATTAGGAAAGCCTAGGGAGATTAGAGTATCGGTCGA | 1.54
30 | TCTCAAAAGTTTTTCCCTTCTGTTAGAATGGCCTAGGGAGATTAGAGTATCGGTCGA | -0.592
31 | TACATTGGACAACTGTACTTTGGACTGGGGGCCTAGGGAGATTAGAGTATCGGTCGA | 5.99
32 | ATTATCTGCTTTTATGACCTTTGACTGCAGGCCTAGGGAGATTAGAGTATCGGTCGA | 6.64
33 | TGACCTTTGCTCCAGTTCCCAATAATTTCCGCCTAGGGAGATTAGAGTATCGGTCGA | 4.46
34 | CTTGGCTGTGTCCCTTGACCAAAGGTCACTGCCTAGGGAGATTAGAGTATCGGTCGA | 6.77
35 | GGCTTGATCCCTGAACTTTGCTCCCACCCTGCCTAGGGAGATTAGAGTATCGGTCGA | 5.57
36 | GAGACTTTGGACTTTGGACTTGGGACTTTCGCCTAGGGAGATTAGAGTATCGGTCGA | 9.27
37 | AAAGCTGGCTGGCGGCTAGTGTACAGGTGAGCCTAGGGAGATTAGAGTATCGGTCGA | 1.06
38 | TTCTTCTGGTTCTGCAAGGCAACTGACCTTGCCTAGGGAGATTAGAGTATCGGTCGA | 3.64
39 | CCCCGCCTTGGCCTCCCGGAGAGGCCCCGCGCCTAGGGAGATTAGAGTATCGGTCGA | 2.49
40 | GAGGCTCAGACCTGACCTTTGGATTCCCAGGCCTAGGGAGATTAGAGTATCGGTCGA | 6.53
41 | TGGCCTGGGAACTTAGCGATTTGGAACCCAGCCTAGGGAGATTAGAGTATCGGTCGA | 0.829
42 | TATGTGGTGGAATGGAAAGAATATGAACTTGCCTAGGGAGATTAGAGTATCGGTCGA | 1.66
43 | CCACTGCGACCTTTGCCCTCCCTAAATCCAGCCTAGGGAGATTAGAGTATCGGTCGA | 6.95
44 | TGACAACTGAATGTGACCTTTTGGACCACAGCCTAGGGAGATTAGAGTATCGGTCGA | 6.82

Row | Sequence | binding signal [log2 normalized intensity]
45 | GGGAGGAGGGCAACCTTTGAACTGGGTCTTGCCTAGGGAGATTAGAGTATCGGTCGA | 4.09
46 | CTGGAGTCCAAAGGTCAGCAAGCCTGGAGTGCCTAGGGAGATTAGAGTATCGGTCGA | 6.88
47 | TTTGAAGCAAAGCCTTTGAGCAGATGGAAGGCCTAGGGAGATTAGAGTATCGGTCGA | 0.0298
48 | ACATGACCTTTGTCCGTTCCTGCCTGGAGCGCCTAGGGAGATTAGAGTATCGGTCGA | 4.82
49 | TGAAGCGACCCCTCGAGGCAACCTTTGACCGCCTAGGGAGATTAGAGTATCGGTCGA | 8.54
50 | TGACCTTTGCATTCTTACCCAAGCCCCAAAGCCTAGGGAGATTAGAGTATCGGTCGA | 3.73
51 | CCTTTGCACCAGAGATAATATGCTTACTTAGCCTAGGGAGATTAGAGTATCGGTCGA | 0.0286
52 | ATTGGCTTGGCTGTGTCCCTTGACCAAAGGGCCTAGGGAGATTAGAGTATCGGTCGA | 2.07
53 | TCCAGTGGACATTGGCCCTTTGACCTTTAAGCCTAGGGAGATTAGAGTATCGGTCGA | 7.47
54 | ATGTCTCCAGAAACCAACCTTTGATCATTCGCCTAGGGAGATTAGAGTATCGGTCGA | 4.87
55 | AGATGACCTTTGCCCTTGACTTTTTGTGGGGCCTAGGGAGATTAGAGTATCGGTCGA | 7.08
56 | AATGACCTTTGTCCAGCTGTGCCGAGCCTGGCCTAGGGAGATTAGAGTATCGGTCGA | 4.02
57 | AGCTGTGTGCTCCTGTAGAATGACCCCCTGGCCTAGGGAGATTAGAGTATCGGTCGA | 5.17
58 | CTTTATACCTGTACGTTACTCTGTACCTCGGCCTAGGGAGATTAGAGTATCGGTCGA | 1.19
59 | ATGGTGGAGGGTCTTGCTTTGATGTTGATGGCCTAGGGAGATTAGAGTATCGGTCGA | 1.58
60 | GGGACTAGCCTTATCTCAGATGAGACTTTGGCCTAGGGAGATTAGAGTATCGGTCGA | 1.7
61 | TTAGCCCAGTGAGACCCATTTTGGACTTTGGCCTAGGGAGATTAGAGTATCGGTCGA | 6.34
62 | CCACTGGAGTCTTGTTTGTCAAGTTTGGTAGCCTAGGGAGATTAGAGTATCGGTCGA | 1.81
63 | GAGCAGGGTATCAGTTGAACAGAATAGAGGGCCTAGGGAGATTAGAGTATCGGTCGA | -0.996
64 | CTTGACCTTTGATCCAGGCTCAGTGGGCGTGCCTAGGGAGATTAGAGTATCGGTCGA | 4.91
65 | GGGGTCTGGTTTCTAGGTAGATAAGGGAGTGCCTAGGGAGATTAGAGTATCGGTCGA | 1.29
66 | GATGTTTAGCTATCAGTGTTGACCTCTGGAGCCTAGGGAGATTAGAGTATCGGTCGA | 5.32

Row | Sequence | binding signal [log2 normalized intensity]
67 | TCTGAAAAAAGCTATCATTTGTCACTTGGAGCCTAGGGAGATTAGAGTATCGGTCGA | 1.38
68 | ATCCTGCAGTTCCTGATCTTTGACCTGGAGGCCTAGGGAGATTAGAGTATCGGTCGA | 5.61
69 | CTCCCAAGGTATCCTCCTAGAGTCCAAGGTGCCTAGGGAGATTAGAGTATCGGTCGA | 2.68
70 | GCACTGATAAGCGTATTTCAACCTTTGATCGCCTAGGGAGATTAGAGTATCGGTCGA | 7.8
71 | GTATCTAATCTCAGATATGCTAATTAACCCGCCTAGGGAGATTAGAGTATCGGTCGA | 1.79
72 | TTTGCAACCTTTGATAACCTACAACCTTCTGCCTAGGGAGATTAGAGTATCGGTCGA | 0.304
73 | CAAAGTCCGCTTGCCTGAGGGTCATGACTAGCCTAGGGAGATTAGAGTATCGGTCGA | 2.26
74 | TCTGGGATGTTGGGAGGAGTGGACTTTGATGCCTAGGGAGATTAGAGTATCGGTCGA | 5.99
75 | CAATAAGGACTTTGGACCGTCTTGTGGATCGCCTAGGGAGATTAGAGTATCGGTCGA | 5.92
76 | AAGACTTTGGACTTTGGACCTGAGGCTTTTGCCTAGGGAGATTAGAGTATCGGTCGA | 9.84
77 | AGAAGCCACTGCGACCTTTGCCCTCCCTAAGCCTAGGGAGATTAGAGTATCGGTCGA | 7.38
78 | CTGGAAATGTTTGTAGGGACTTTGACCCCTGCCTAGGGAGATTAGAGTATCGGTCGA | 9.92
79 | ACAGGGCTTGGGGTGGGGTTGGAGTCCAGAGCCTAGGGAGATTAGAGTATCGGTCGA | 1.25
80 | GGCATTAATTCTTCTTTGAAAGTTTGGTGGGCCTAGGGAGATTAGAGTATCGGTCGA | 2.23
81 | TCACCAGGATGGGCCATGACCTTTACCCCCGCCTAGGGAGATTAGAGTATCGGTCGA | 9.28
82 | GGTCAGCAATGTGGACTTTGTCCTGTGGGCGCCTAGGGAGATTAGAGTATCGGTCGA | 7.77
83 | CTTATCTACTTTAAGATTTGACCCTTGGCCGCCTAGGGAGATTAGAGTATCGGTCGA | 7.08
84 | CAGCAGACTCAGAAAAATATGTGGACTTCAGCCTAGGGAGATTAGAGTATCGGTCGA | 2.49
85 | GGAGAGGATGGGGACAAAGGTCAAGAAAGCGCCTAGGGAGATTAGAGTATCGGTCGA | 5.86
